# “And” between values parts separate entries of the source, which are not always exact repeats. Equal values may be shown once. Results filed as inconclusive are left out. The source made the active and inactive calls. Unless noted, no cut-off is given here; in the data, nearly all actives have AC50 up to about 26 µM.
# How the values were obtained:
# [1] = P. berghei load reduction in hepatocytes – cell-based, HepG2, luciferase luminescence, HepG2 viability, primary screen (AID 624349; in the data active = parasite load remaining mostly below about 12%, no sharp cut-off; inactive = mostly above about 10%;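 note: 100% = mean of DMSO negative control wells on the same plate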); conditions: P. berghei liver stage in HepG2, luciferase luminescence, concentration not given here; parasite load remaining: stronger effect = lower value; viability: measured here: HepG2 viability without parasites
# [2] = viability loss in pontine glioma line – cell-based, SU-DIPG-XIII, MIPE5.0, CellTiter-Glo, qHTS, dose response (AID 1347064; cut-off not given, nearly all actives have AC50 up to about 23 µM;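 for AC50: cells exposed to compound for 48 hours before the viability read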); conditions: CellTiter-Glo ATP luminescence
# [3] = JHH-DIPG-1 glioma cell viability, MIPE5.0 library, CellTiter-Glo luminescence, qHTS (AID 1347067); conditions: JHH-DIPG-1 glioma viability, CellTiter-Glo ATP luminescence;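 note: cells exposed to compound for 48 hours before readout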
# [4] = growth inhibition of DIPG cells – cell-based, MIPE5.0 library, qHTS (AID 1347068; cut-off not given, nearly all actives have IC50 up to about 30 µM); conditions: SU-DIPG-XXV viability
# [5] = viability loss in pontine glioma line – cell-based, SU-DIPG-XXV, MIPE5.0, CellTiter-Glo, qHTS, dose response (AID 1347065); conditions: CellTiter-Glo ATP luminescence;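 note: cells exposed to compound for 48 hours before ATP readout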
# [6] = growth inhibition of DIPG cells – cell-based, MIPE4.0 library, CellTiter-Glo luminescence, qHTS (AID 1347066; cut-off not given, nearly all actives have AC50 up to about 30 µM;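 note: cells exposed to compound for 48 hours before readout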); conditions: SU-DIPG-VI viability, CellTiter-Glo ATP luminescence
# [7] = liver-stage malaria parasite load reduction – cell-based, known kinase inhibitor set, luminescence, hepatoma host viability (AID 624392; call rule not given here;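 note: infected cells incubated roughly two days before readout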); conditions: Plasmodium liver stage in hepatoma cells, luciferase luminescence, concentration not given here; liver cell % of control: measured here: host liver cell viability; parasite % of control: stronger effect = lower value
structure (smiles),measurement,setting,value
COc1ccc2nc3n[nH]c(C)c3c(NCCOCCO)c2c1,parasite load remaining,[1],46.1% (inactive)
same,viability,[1],90.1%
same,outcome,[2],inactive
same,outcome,[3],inactive
Nc1nc(-c2nn(Cc3ccccc3F)c3ncccc23)ncc1C1CC1,AC50,[2],11.8 µM (active)
same,outcome,[4],inactive
Nc1nc(OC(c2ccc(-c3cccc(F)c3)cc2)C(F)(F)F)cc(-c2ccc(C[C@@H](N)C(=O)O)cc2)n1 (some centres undefined),AC50,[5],23.5 µM (active)
O=C(NCCCNc1nc(Nc2cccc(CN3CCOCC3)c2)ncc1C1CC1)C1CCC1,AC50,[5],7.42 µM (active)
CN(C)CCCOc1ccc(-c2ccc3ncc4c(c3c2)n(C2CCOCC2)c(=O)n4C)cn1,AC50,[5],5.74 µM (active)
same,outcome,[3],inactive
C[C@@H](Nc1ncnc2[nH]c(-c3ccc(O)cc3)cc12)c1ccccc1,outcome,[2],inactive
same,outcome,[4],inactive
CCc1cc(/C(C)=N/OCc2ccc(C3CCCCC3)c(C(F)(F)F)c2)ccc1CN1CC(C(=O)O)C1,AC50,[5],18.6 µM (active)
same,outcome,[6],inactive
CN(C)CCOc1cc(-c2cn[nH]c2)ccc1NC(=O)C1COc2ccccc2O1 (centres undefined),liver cell % of control,[7],74.6% and 79.4% and 100%
same,parasite % of control,[7],63.3% (inactive) and 69.1% (inactive) and 49.5% (inactive)
same,AC50,[5],7.42 µM (active)
same,outcome,[6],inactive
Cn1cc(-c2cc(Oc3cc(F)c(NC(=O)C4(C(=O)Nc5ccccc5)CC4)cc3F)ccn2)cn1,AC50,[5],16.6 µM (active)
same,AC50,[3],18.6 µM (active)
O=C1CSC(=O)N1C(CCc1ccncc1)COc1ccc(-c2cccc([N+](=O)[O-])c2)cc1 (centres undefined),AC50,[5],18.6 µM (active)
same,AC50,[3],18.6 µM (active)
CNc1nc(Nc2cnn([C@H]3CCN(C4COC4)C[C@@H]3F)c2Cl)ncc1C(F)(F)F,AC50,[5],20.9 µM (active)
CCNC1(C(N)=O)CCN(c2ncnc3c2nc(-c2ccccc2Cl)n3-c2ccc(Cl)cc2)CC1,AC50,[5],11.8 µM (active)

# — PubChem BioAssay
